Measured values published in the supplement of paper PMC11732987, “Enantioselective OTUD7B fragment discovery through chemoproteomics screening and high-throughput optimisation” (Communications Chemistry, 2025).

Legend:
Assay in all cases: log2 ratio of Biotin-Ahx-Ub-VS probe labelling (fragment/DMSO); higher = less target engagement (more negative = stronger competition), active = hit call of the paper (q ≤ 0.05, log2 ratio ≤ -1)
Conditions in all cases: compound concentration: 200 uM; treatment time: 3 h
USP34 = USP34 (UniProt Q70CQ2)
Outline: (§1)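 Values give the average log2 ratio of fragment to vehicle, assessed by unpaired t-test on global-median-normalised Spectronaut label-free quantities. Proteins needed ≥2 unique peptides. HEK293T lysate (495 µg per sample) was treated in triplicate with fragment at 200 µM or vehicle for 3 h and then with Biotin-Ahx-Ub-VS at 0.5 µM final for 1 h. Labelled DUBs were NeutrAvidin-enriched, digested and run by diaPASEF LC-MS/MS.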

USP36 = target: T1, USP36 (UniProt Q9P275)
T1 sequence (whole entry): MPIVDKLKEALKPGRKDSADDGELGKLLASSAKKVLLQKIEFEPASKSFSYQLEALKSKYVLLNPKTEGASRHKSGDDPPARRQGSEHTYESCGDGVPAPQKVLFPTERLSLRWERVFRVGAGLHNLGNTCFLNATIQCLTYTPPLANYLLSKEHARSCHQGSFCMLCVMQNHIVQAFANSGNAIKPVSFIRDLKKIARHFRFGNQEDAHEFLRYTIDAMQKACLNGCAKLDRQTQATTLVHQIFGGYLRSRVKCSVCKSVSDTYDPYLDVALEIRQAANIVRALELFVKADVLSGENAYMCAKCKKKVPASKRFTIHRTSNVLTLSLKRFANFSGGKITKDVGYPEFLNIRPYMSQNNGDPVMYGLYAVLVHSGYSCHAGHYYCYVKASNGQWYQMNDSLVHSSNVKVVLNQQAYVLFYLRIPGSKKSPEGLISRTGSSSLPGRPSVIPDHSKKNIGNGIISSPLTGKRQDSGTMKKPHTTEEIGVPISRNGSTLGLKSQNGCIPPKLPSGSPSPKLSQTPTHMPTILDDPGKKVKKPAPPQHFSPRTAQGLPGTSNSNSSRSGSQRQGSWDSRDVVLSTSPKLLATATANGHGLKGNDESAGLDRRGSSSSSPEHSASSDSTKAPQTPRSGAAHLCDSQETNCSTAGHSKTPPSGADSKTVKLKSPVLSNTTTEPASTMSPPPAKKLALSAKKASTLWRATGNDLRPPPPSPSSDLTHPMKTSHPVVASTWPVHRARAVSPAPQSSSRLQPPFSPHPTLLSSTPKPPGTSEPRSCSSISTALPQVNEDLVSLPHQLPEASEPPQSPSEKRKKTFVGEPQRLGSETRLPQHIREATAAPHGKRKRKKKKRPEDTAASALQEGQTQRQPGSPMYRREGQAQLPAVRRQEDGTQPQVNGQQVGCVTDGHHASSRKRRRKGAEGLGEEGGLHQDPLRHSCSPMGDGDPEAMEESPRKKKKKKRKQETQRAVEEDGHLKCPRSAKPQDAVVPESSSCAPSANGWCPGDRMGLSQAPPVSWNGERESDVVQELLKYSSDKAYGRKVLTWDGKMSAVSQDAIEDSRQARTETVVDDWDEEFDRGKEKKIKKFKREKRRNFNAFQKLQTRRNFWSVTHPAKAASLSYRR
Outline: as §1

USP38 = target: T2, USP38 (UniProt Q8NB14)
T2 sequence (whole entry): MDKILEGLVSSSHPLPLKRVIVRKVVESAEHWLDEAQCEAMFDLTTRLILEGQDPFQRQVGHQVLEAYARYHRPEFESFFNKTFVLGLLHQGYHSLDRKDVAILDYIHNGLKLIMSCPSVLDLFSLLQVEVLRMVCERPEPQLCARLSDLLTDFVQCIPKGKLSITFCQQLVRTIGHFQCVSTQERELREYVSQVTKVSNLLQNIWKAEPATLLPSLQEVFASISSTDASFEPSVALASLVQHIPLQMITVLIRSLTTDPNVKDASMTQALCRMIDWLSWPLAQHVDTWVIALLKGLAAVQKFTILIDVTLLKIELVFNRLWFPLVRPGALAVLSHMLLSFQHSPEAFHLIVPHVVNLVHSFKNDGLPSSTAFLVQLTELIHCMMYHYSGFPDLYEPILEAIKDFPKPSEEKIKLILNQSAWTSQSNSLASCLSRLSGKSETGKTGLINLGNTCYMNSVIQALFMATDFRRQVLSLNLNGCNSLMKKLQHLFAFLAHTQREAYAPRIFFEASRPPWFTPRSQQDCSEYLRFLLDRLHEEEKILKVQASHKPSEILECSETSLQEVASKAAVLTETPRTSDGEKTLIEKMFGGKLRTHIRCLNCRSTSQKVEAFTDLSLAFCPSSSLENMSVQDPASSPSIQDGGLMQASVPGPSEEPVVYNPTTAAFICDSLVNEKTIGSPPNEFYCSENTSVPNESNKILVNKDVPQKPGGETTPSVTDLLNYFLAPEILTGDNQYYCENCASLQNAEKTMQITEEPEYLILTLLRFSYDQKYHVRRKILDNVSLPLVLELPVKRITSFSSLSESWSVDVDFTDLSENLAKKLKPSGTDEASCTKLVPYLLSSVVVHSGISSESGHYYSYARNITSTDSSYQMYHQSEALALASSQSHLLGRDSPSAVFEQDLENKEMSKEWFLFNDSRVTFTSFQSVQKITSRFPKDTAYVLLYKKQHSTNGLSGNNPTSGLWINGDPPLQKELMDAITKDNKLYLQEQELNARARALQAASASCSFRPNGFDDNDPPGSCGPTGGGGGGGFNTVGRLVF
Outline: as §1

USP39 = target: T3, USP39 (UniProt Q53GS9)
T3 sequence (whole entry): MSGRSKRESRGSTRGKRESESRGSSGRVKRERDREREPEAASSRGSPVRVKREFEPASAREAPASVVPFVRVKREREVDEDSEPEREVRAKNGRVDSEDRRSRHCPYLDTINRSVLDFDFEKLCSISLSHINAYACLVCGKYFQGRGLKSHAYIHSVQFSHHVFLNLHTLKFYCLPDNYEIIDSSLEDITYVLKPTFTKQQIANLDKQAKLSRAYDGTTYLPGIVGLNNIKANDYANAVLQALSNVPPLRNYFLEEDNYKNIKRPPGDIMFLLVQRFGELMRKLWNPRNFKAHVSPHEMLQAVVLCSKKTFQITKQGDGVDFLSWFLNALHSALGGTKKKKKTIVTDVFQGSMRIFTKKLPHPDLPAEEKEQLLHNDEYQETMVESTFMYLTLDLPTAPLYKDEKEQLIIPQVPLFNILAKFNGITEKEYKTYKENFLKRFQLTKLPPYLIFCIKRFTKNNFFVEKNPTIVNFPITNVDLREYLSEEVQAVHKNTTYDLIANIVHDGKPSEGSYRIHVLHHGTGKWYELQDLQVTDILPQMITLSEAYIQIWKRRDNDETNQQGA
Outline: as §1

USP4 = target: T4, USP4 (UniProt Q13107)
T4 sequence (whole entry): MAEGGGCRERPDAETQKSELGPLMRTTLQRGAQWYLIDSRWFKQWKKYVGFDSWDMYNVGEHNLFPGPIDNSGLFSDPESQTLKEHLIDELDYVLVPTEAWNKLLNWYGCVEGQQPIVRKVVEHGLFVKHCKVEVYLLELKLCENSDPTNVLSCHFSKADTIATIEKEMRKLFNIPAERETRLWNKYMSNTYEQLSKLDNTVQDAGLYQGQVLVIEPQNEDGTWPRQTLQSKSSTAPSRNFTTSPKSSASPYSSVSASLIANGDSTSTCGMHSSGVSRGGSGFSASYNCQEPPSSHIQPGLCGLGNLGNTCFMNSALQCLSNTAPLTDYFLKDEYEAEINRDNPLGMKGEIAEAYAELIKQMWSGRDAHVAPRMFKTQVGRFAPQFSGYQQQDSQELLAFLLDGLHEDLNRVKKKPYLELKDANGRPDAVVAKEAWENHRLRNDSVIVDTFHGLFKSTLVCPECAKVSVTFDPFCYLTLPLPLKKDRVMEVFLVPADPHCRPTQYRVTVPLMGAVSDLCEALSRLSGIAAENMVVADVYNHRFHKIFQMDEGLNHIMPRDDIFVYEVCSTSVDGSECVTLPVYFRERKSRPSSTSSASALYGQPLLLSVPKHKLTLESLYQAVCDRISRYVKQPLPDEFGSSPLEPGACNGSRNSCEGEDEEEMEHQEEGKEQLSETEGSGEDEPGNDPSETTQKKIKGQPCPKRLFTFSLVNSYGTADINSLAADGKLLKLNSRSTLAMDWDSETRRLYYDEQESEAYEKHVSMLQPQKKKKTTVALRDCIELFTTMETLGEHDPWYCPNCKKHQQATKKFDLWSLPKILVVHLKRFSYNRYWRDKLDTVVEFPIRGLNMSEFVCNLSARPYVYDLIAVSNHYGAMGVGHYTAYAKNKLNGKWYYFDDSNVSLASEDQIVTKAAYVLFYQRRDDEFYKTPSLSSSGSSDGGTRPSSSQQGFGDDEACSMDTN
Outline: as §1

Measured: log2 ratio of Biotin-Ahx-Ub-VS probe labelling

USP34, sequence (Q70CQ2 whole entry, the tested form may be a part): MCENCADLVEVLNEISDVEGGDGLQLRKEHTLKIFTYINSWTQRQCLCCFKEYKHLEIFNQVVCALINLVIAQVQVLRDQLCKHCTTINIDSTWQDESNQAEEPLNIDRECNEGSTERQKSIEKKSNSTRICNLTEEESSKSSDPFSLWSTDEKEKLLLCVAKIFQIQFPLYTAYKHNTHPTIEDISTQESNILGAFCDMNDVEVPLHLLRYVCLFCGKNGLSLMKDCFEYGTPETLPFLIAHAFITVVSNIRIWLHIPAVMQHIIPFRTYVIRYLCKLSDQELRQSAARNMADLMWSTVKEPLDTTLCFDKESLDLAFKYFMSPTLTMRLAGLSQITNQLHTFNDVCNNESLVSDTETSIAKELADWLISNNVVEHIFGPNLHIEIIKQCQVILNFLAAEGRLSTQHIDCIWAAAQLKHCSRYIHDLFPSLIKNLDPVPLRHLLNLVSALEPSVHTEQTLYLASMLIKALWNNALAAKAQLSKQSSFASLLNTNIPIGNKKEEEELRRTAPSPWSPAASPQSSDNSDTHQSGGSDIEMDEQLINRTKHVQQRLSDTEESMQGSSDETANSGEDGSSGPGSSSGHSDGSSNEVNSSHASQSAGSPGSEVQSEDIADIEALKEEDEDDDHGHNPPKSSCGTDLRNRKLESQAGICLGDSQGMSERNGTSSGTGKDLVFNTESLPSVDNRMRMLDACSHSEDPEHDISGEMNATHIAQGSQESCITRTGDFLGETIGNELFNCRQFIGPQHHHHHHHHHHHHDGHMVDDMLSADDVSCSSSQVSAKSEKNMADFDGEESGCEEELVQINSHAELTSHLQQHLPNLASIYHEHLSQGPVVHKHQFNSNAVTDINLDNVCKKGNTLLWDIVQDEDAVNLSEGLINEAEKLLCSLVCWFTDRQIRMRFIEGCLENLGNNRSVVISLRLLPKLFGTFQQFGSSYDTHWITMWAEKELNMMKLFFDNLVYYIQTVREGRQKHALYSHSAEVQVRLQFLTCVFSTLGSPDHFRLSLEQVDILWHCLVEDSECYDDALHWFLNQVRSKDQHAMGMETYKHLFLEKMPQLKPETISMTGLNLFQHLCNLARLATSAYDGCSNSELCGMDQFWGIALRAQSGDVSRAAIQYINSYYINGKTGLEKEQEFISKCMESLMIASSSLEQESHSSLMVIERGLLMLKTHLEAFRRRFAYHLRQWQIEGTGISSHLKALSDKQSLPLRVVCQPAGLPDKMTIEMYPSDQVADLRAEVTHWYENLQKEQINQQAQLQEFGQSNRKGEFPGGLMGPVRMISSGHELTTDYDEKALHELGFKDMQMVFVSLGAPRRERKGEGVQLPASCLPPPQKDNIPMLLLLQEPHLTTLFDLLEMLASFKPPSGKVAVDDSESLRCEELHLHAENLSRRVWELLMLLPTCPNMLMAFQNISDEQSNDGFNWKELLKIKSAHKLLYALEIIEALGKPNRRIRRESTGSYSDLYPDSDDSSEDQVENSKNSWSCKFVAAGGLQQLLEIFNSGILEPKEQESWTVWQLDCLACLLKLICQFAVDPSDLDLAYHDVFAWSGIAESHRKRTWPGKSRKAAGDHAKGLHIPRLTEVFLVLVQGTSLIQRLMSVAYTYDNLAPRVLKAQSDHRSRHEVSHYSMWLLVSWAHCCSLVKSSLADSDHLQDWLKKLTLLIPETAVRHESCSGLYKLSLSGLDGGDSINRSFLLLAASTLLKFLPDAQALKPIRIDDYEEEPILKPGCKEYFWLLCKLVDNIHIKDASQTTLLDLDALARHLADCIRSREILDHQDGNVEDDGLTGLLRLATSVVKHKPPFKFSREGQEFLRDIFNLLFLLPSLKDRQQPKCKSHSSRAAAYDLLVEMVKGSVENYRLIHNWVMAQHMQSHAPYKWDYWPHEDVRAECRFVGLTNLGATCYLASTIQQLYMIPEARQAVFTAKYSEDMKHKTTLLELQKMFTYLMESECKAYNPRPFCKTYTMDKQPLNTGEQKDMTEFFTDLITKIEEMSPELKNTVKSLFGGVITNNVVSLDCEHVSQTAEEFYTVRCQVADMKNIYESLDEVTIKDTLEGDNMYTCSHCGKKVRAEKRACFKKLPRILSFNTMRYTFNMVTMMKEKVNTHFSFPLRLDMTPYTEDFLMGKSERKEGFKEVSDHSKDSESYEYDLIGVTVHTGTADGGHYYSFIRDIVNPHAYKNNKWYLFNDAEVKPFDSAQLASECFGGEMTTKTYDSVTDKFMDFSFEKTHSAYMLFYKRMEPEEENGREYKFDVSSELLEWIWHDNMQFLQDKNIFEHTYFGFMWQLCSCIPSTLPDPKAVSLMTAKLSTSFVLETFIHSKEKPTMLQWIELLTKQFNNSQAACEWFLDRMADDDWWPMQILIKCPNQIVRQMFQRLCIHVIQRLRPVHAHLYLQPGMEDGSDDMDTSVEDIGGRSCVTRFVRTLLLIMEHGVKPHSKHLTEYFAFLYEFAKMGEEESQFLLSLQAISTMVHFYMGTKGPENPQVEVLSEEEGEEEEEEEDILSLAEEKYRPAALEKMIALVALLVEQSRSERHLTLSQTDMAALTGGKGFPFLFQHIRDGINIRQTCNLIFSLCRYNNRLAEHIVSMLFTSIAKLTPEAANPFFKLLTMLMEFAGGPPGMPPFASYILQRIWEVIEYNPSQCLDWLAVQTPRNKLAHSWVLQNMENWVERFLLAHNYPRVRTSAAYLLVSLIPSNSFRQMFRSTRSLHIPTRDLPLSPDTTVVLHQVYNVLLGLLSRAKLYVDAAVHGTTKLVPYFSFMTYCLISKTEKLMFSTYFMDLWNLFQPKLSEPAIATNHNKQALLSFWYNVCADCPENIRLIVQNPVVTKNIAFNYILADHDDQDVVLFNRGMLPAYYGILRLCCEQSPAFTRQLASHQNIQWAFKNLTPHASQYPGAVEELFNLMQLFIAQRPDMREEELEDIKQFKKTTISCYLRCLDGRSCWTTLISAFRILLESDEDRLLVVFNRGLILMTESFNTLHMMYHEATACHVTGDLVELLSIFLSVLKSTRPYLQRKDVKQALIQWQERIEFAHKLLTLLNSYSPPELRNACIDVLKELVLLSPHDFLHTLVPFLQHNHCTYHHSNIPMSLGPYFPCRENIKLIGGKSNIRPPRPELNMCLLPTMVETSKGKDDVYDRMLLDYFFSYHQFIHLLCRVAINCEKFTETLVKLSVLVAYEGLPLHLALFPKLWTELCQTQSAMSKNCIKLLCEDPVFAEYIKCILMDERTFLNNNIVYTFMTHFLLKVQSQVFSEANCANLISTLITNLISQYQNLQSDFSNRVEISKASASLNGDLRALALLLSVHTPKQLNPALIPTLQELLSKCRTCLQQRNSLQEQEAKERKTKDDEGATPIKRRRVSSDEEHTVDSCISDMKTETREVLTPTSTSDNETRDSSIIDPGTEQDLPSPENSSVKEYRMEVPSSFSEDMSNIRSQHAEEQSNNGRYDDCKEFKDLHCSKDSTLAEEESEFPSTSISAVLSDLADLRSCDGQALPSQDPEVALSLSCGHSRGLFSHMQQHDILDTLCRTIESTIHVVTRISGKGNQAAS

CNC(=O)C1(NC(=O)CCl)CCCCC1
inactive: USP34 0.0737 | USP36 0.00681 | USP38 0.142 | USP39 0.392 | USP4 0.249
